The test deals with AMP-activated protein kinase, AMPK (Homo sapiens) (UniProt P54646+O43741+P54619+Q9UGJ0+Q9Y478+Q13131+Q9UGI9). The test can be described thus: AMP-dependent Kinase enzyme assay. An in vitro enzyme assay that detects ADP turnover that is directly proportional to AMPK activity. This uses naive AMPK that is activated during the assay with MK-8722. The format is functional. More on the design: scale not given: direction of the effect not stated beside the values. Conditions: 30 µM.
For `COc1ccccc1C1CCN(C(=O)CN2C(=O)OC(C)(C)C2=O)CC1`, the Percent Effect is -11.8%.
Then `Cc1ccc2c(C(=O)N(C)C)cc(-c3cnn(CCO)c3)nc2c1C`, with 7.33%.
The figure for `Cc1nc2cc(-c3nccn3C)nn2c(N2CCCC2)c1C` is 16.5%; for `Cc1cc(CN2CCC(C3CCN(CCc4ccccc4)C3)CC2)[nH]n1` (centres undefined) it is -5.07%; for `Cc1cnn(C2CN(Cc3nc4cc(Cl)ccc4n3C)C2)c1` it is -6.13%.
The figure for `CCOc1ccccc1CCC(=O)Nc1c(C)nn(C)c1C` is 8.9%; for `Cc1cc(C)c(NC(=O)Nc2cnn(CC(O)CN(C)C)c2)c(C)c1` (centres undefined) it is 0.923%; for `CCNC(=O)c1ccc(NC2CCOC3(CCCCC3)C2)nn1` (centres undefined) it is 3.88%.
As for `CN1CCCC(CCC(=O)N2CCc3c(nc(CC4CC4)[nH]c3=O)C2)C1` (centres undefined), the Percent Effect stood at 10.8%.
The figure for `Cn1ccnc1C1(O)CCN(C(=O)Cc2ccccc2)CC1` is 13.3%; for `Cc1ccc(N2C[C@@H]3CN(C(=O)NC4CCCC4)C[C@]3(C(=O)O)C2)nn1` it is -1.71%; for `CCC(C)NC(=O)c1sccc1-n1cnnn1` (centres undefined) it is 9.35%.
With `CN1CCCC(c2nccnc2-c2cccc(C(F)(F)F)c2)C1` (centres undefined), the Percent Effect stood at 26.4%.
The figure for `O=C(CCn1ccc2ncccc2c1=O)N1CCCC1` is -3.54%.
Then `CC(C)(NCCOc1ccc(CC#N)cc1)c1nccs1`, with -2.44%; and `c1csc(N2CCCN(c3ncnc4sccc34)CC2)n1`, with 21.9%.
Then `O=C(NCCc1ccccn1)N1CCOC(c2ccccc2Cl)C1` (centres undefined), with -1.2%; and `Cc1cccn2cc(CNS(=O)(=O)N3CCOCC3)nc12`, with 4.51%.
For the molecule `Cc1cc(N(C)C)nc(N2CCn3c(C)nnc3C2)n1`, the Percent Effect was -2.14%.
Then `CN(C)c1ccc(C(=O)Nc2ccn(Cc3ccccn3)n2)cn1`, with 18.9%; and `CC1CN(c2ncnc3c2cnn3C)CCN1c1nccs1` (centres undefined), with 11.2%.
Then `CN(CC(=O)NCC1CCCCC1)S(=O)(=O)c1cccnc1`, with -4.46%; and `CC(C)c1nn(C)c(Cl)c1CNCC(=O)N1CCN(C)CC1`, with -14.6%; and `Cc1noc(C(C)N2CCN(Cc3noc(C4CC4)n3)CC2)n1` (centres undefined), with 3.22%.
Then `NC1CCc2nc(-c3ccncc3)nc(Nc3cccc(F)c3)c2C1` (centres undefined), with -70.9%; and `Cc1n[nH]c(C)c1CCN(C)C(=O)c1ccc(CN2CCCCC2)cc1`, with -2.68%; and `Cc1occc1C(=O)N1CCCC(C2=Nc3ccccc3S(=O)(=O)N2)C1` (centres undefined), with 14.4%.
With `Cc1cc(N(C)C)nc(N2CCn3c(nnc3C3CC3)C2)n1`, the Percent Effect was -2.99%.
The figure for `CCc1cc(CN2CCCCC2c2ccc(F)cc2)on1` (centres undefined) is 2.23%.
Then `CCn1cc(NC(=O)NCCN2CCCCCC2=O)cn1`, with 87.7%.
Then `Cn1cc(S(=O)(=O)N(Cc2ccc(F)cc2F)C2CC2)cc1C(N)=O`, with 3.23%; and `Oc1cccc(CNCc2ccc(-n3cncn3)nc2)c1`, with 2.63%.
Turning to `N#Cc1cccc(S(=O)(=O)NC2CCN(CC(F)(F)F)C2)c1` (centres undefined), the Percent Effect is -2.39%.
`CCc1nc(CNc2cc(C)nc(-c3cccnc3)n2)cs1`: the Percent Effect was -0.151%.
Then `COC(=O)c1cccc(S(=O)(=O)NCC(c2ccco2)N2CCCC2)c1` (centres undefined), with -6.45%.
The figure for `Cc1cccc(Nc2noc3c2CN(C(=O)c2ccn(C)n2)CC3)c1C` is 3.74%; for `Cc1cccc(C2(CNC(=O)c3ccnc(N(C)C)c3)CCOCC2)c1` it is -0.987%.
As for `CCC[C@H]1CN(c2cncc(C(=O)N(C)C)n2)C[C@@H]1N(C)C`, the Percent Effect stood at 9.69%.
Regarding `CN(CCOc1ccc(C#N)cc1)CC1CC1`, the Percent Effect was determined as 22.9%.

Values taken from ChEMBL document CHEMBL3988442, “University of Dundee, Small-Polar-MMV Screening Library” (2021).
